An excerpt weighted towards active compounds, which were near 18% of everything screened.
TDP1 cell noCPT – qHTS for Inhibitors of human tyrosyl-DNA phosphodiesterase 1 (TDP1): qHTS in cells in absence of CPT; Potency, µM (series often up to 46.2 µM), for the others: top-dose activity change, negative = growth inhibition, hits mostly inhibitors; 420,000 tested, 15% active; DT40 Tdp1-/- hTDP1 cells, no CPT, ATP luminescence, 48 h; also: potency is read from the fitted curve at half-maximal effect; % is scaled to controls: 0 for no effect and ±100 for the full control effect; nearly all actives have a fitted effect of over 55% in size
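Growth kinetics read by CellTiter-Glo luminescence after ≥48 hr at 37 °C. Cells: DT40 Tdp1-/- stably carrying human TDP1, 400 per well, compound exposure in the absence of CPT (DMSO vehicle).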
TDP1 block – qHTS Assay for Inhibitors of Tyrosyl-DNA Phosphodiesterase (TDP1); Tyrosyl-DNA phosphodiesterase 1 (Homo sapiens), Q9NUW8; recombinant TDP1, AlphaScreen DNA substrate cleavage; Potency, µM (top dose mostly 130 µM), inactives show top-dose activity change, negative = inhibition, most hits filed as inhibitors; 350,000 tested, 0.28% active; also: potency is read from the fitted curve at half-maximal effect; % is scaled to controls: 0 for no effect and ±100 for the full control effect; nearly all actives have a fitted effect of over 40% in size
Target sequence (Q9NUW8 whole entry, looked up): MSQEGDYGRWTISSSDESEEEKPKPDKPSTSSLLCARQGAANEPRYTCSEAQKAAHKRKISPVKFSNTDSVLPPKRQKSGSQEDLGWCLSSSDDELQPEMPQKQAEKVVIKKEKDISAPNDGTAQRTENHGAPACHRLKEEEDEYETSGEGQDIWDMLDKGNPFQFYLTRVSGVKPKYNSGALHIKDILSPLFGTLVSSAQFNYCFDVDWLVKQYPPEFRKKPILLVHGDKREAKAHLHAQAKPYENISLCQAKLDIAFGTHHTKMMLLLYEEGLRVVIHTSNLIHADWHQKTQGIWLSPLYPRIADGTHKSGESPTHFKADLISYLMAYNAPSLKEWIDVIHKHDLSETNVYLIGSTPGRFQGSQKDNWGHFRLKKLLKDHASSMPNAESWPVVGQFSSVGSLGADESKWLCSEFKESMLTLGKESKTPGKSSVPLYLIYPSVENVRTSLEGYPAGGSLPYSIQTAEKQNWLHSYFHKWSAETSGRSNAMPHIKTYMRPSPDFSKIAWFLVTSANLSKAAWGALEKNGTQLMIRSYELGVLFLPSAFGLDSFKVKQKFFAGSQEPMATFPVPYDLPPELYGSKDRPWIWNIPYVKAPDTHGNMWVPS
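Steps: enzyme plus compound, 15 min RT; add biotin/phosphotyrosine-FITC oligonucleotide (15 nM final), react 5 min; add donor/acceptor beads (10 ug/ml final), 10 min; read AlphaScreen. Tdp1 at 1 nM final.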
HepG2 tox – qHTS for Inhibitors of TGF-b: Cytotox Counterscreen; Potency, µM (doses to about 46.1 µM), without a hit: at the top dose activity change, negative = cytotoxicity, hits mostly cytotoxic; HepG2 CAGA-GFP viability, ATP luminescence, 18 h; 410,000 tested, 0.76% active; also: potency is read from the fitted curve at half-maximal effect
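CellTiter-Glo luminescence gave cytotoxicity after 18 hours at 37 degrees C. The cells were HepG2 CAGA-GFP in 1% FBS DMEM, stimulated with 500 pg/mL TGF-beta after compound addition. %Activity was normalised to no-cell wells (complete cell-killing) and DMSO (no toxicity), and curves were fitted and classified.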
IL1B secr inh – qHTS for Inhibitors of Inflammasome Signaling: IL-1-beta AlphaLISA Primary Screen; THP-1 LPS/ATP IL-1B secretion, AlphaLISA, 16 h; active compounds read low; activity change, % at 57.5 µM; 360,000 tested, 4.7% active; AID 743279, 2014; in the data active = activity change below about -50%; inconclusive = mostly about -30% to -49%; also: % is scaled to controls: 0 for no effect and ±100 for the full control effect
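THP-1 cells pretreated 1 hr with compounds (up to 57.5 uM final), then stimulated with LPS (250 ng/mL final) plus ATP (1.25 mM final); secreted IL-1B measured by AlphaLISA after 16 hr, decreased signal indicating inhibition.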
TGFb inhibitor – qHTS for Inhibitors of TGF-b | 410,000 tested, 1.2% active | AID 588855, 2011 | HepG2 CAGA-GFP TGF-b/SMAD3 reporter, GFP fluorescence, 18 h; TGF-beta stimulated, 500 pg/mL final | Potency, µM (doses to about 46.1 µM), for the others: top-dose activity, negative = inhibition, actives largely listed as inhibitors; also: potency is read from the fitted curve at half-maximal effect; % is scaled to controls: 0 for no effect and ±100 for the full control effect; nearly all actives have a fitted effect of over 65% in size
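Using HEPG2 CAGA-GFP reporter cells at 1000 cells/well, we pinned test compounds, stimulated with recombinant TGF-beta (500 pg/mL final) and measured total well GFP after 18 h.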
DT40 TDP1 CPT – qHTS for Inhibitors of human tyrosyl-DNA phosphodiesterase 1 (TDP1): qHTS in cells in presence of CPT. chicken DT40 Tdp1-/-;hTDP1 cells + 20 nM CPT, ATP luminescence, 48 h. Potency, µM (titrated, usually from 46.2 µM), for the others: at the top dose activity change, negative = growth inhibition, most hits filed as inhibitors. 420,000 tested, 12% active. AID 686979, 2013; also: potency is read from the fitted curve at half-maximal effect; % is scaled to controls: 0 for no effect and ±100 for the full control effect; nearly all actives have a fitted effect of over 55% in size
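Chicken DT40 Tdp1-/- cells complemented with human TDP1, 400 cells/well, exposed to compounds plus 20 nM camptothecin for at least 48 h at 37 C; viability read as ATP content by CellTiter-Glo luminescence.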
* hit, by the source's call; ? = inconclusive; . = no result shown; [ ] = another dose, or the depositor's remark. Unless noted, calls follow the shape of the dose curve; as a rule, active = well fitted curve in the direction sought with a large enough effect; inconclusive = small, poorly fitted or top-dose-only effect, or another doubt; inactive = no such curve, though single readings can be large; an effect the other way counts as inactive or inconclusive.

SMILES	TDP1 cell noCPT	TDP1 block	HepG2 tox	IL1B secr inh	TGFb inhibitor	DT40 TDP1 CPT
CCSc1nnc(C(C)NS(=O)(=O)c2cccc(Cl)c2C)n1C (stereo not drawn)	-1.0%	.	.	.	.	-0.6%[9.04 µM]
O=C(NCc1ccccc1)C(c1ccco1)N1CCN(c2ccccc2F)CC1 (stereo not drawn)	?	.	.	-58.6*	.	?
CCCCn1c(N)c(N(CCOC)C(=O)c2cc(S(=O)(=O)N3CCOCC3)ccc2Cl)c(=O)[nH]c1=O	14.0%	.	-3.4%	5.2	-0.5%	4.3%
O=S(=O)(Nc1cc(Cl)ccc1-n1cncn1)c1ccc(F)cc1	?	3.8%	-3.1%	44.9	-11.3%	?
C=CCc1c(C)nc2nc(SCC(=O)Nc3ccc(OCC)cc3)nn2c1C	-21.5%	7.8%	3.6%	.	-0.6%	1.5%
CCCCNC(=O)c1nc(-c2ccc(C(F)(F)F)cc2)oc1-c1ccccc1	-20.1%	.	.	-17.9	.	-24.0%
CCOCC(=O)Nc1nc2ccc(OCC)cc2s1	?	-10.9%	-22.0%	-13.7	-10.2%	?
Cc1cc(C)n2c(NC3CCCC3)c(-c3ccc(F)cc3)nc2n1	18.4µM*	.	.	20.0	.	?
O=C(N/N=C/C(Br)=C/c1ccccc1)c1ccccc1[N+](=O)[O-]	13µM*	5.8%	-52.9%	-18.5	-16.3%	13µM*
COc1ccccc1NC(=O)NC1(C(=O)N2CCCCC2)CCCCC1	5.3%	5.6%	-3.4%	-75.7*	-6.1%	-20.9%
Cc1ccccc1CSc1nc2ccsc2c(=O)n1CCC(C)C	?	7.4%	5.2%	.	-0.2%	?
CC(=O)c1cc2c(cc1O)OC(C)(C)C=C2	-9.1%	22.4µM*	.	.	.	-6.3%
CCN(CC)S(=O)(=O)c1cccc(C(=O)Nc2cc3oc4ccccc4c3cc2OC)c1	18.4µM*	5.8%	12.0%	12.6	5.6%	16.4µM*
CN(C)c1ccc(C=NCCC2(O)CCOC(C)(C)C2)cc1 (stereo not drawn)	-15.4%	-2.4%	0.2%	-7.0	-8.3%	-21.2%
O=C(NCCc1ccc(F)cc1)Nc1ccc([N+](=O)[O-])cc1	16.4µM*	4.6%	-49.5%	-99.8*	?	29.1µM*
CCOC(=O)c1cccc(NC(=O)/C=C/c2ccc3c(c2)OCO3)c1	18.4µM*	2.7%	-39.5%	-89.5*	?	?
C=CC[n+]1cccc2cccc(O)c21	-19.6%	.	-0.7%	.	0.7%	-17.5%
Cc1cc(OCC(=O)Nc2cccc(S(=O)(=O)NC3=NCCCCC3)c2)ccc1Cl	2.59µM*	5.3%	-23.2%	?	-24.6%	?
CCCN1CCC(N2CCN(c3cccc(C(F)(F)F)c3)CC2)CC1	20.6µM*	-6.3%	-27.6%	51.0	-10.7%	23.1µM*
COc1ccccc1C1SCCN1S(=O)(=O)c1ccccc1 (stereo not drawn)	?	.	-2.3%	11.2	-3.5%	?
CCOC(=O)N1CCN(C2=C(NS(=O)(=O)c3ccccc3)C(=O)c3ccccc3C2=O)CC1	?	12.6%	-97.5%	5.6	?	13µM*
